Measurements published in publication PMC12864922, “TDP-43 directly inhibits mRNA accumulation in neurites through modulation of mRNA stability”.
Over roughly 9,900 sequences, “r (bound/input frequency ratio)” has its median near 0.7; the highest 2% begin near 6.5. The list comes from a sample in which the highest values are over-represented; it also holds similar and randomly drawn sequences.

B1: ENSMUSG00000090935.60|Synj2bp (ssRNA)
RNA: GGGAGUUCUACAGUCCGACGAUCGCUUCGAUAUCCGCAUGCUAAUUACCUGCACCUGGAUAUGGGACAGUAGGCUUUUACACUGUUCUUGUGAAUAGGUUUGUAAGCUUCAAAGUCUGCUUUACUUUAUCUUCUGUUAUGAUUGCCUUUGUCAGCAUAGGCAGGAGUCCUUUAGGAUUUCUGCCUAUCAGUAAAAGAAGUAUGUAACCCAAGUUCUACCUUCAGUGGAUUAAAGUUUCAUUAAGUGAAAAUGGAAAGAAAGUAGAAUUACUUGGUAAGAGGCCAAAUGAGGAUACAGAGGCUGCUCUUGCGGUCGCACUAGUGUGGAAUUCUCGGGUGUCAAGG
B2: ENSMUSG00000042529.476|Kcnj12 (ssRNA)
RNA: GGGAGUUCUACAGUCCGACGAUCGCUUCGAUAUCCGCAUGCUAAGAUGUAGGCAACAAGACUAGACCACAUUAAAUGCAUUUUGAUCUCUUUGAAUGCUACUGUGUUGAGAUGUGCGUCUCACUGGCCUCUGCCUGCCUCUCCCGCCUGCGGAGCACUUACACUUCCUGGGGCCCCUGCAGCUGGACCAUGUACAGGGCUCCCUGGGGCUUGUCCUCAGGGGCAGAGAAGGACAUGGUGGCAGCAGCACUGAGAACAGGAGCAUGGCCUCUCUCAGACCCCAGGGCAGUCAUUCAGUCUUUUCCUCUUGCGGUCGCACUAGUGUGGAAUUCUCGGGUGUCAAGG
B3: ENSMUSG00000058297.104|Spock2 (ssRNA)
RNA: GGGAGUUCUACAGUCCGACGAUCGCUUCGAUAUCCGCAUGCUAACCACGGUCUUGUGGUGAUGAGGCAGGACCUGUACACACAGCAAGGCUUACUAUCCGUCUCCUGACAUCCGAAGAGCUCGUCGCAGGUGUGUCUAAUGGCCCUUGGGCUGCACGUGGUUAAGCAUAGCUGUCUCUGUGGCCCAACACAAAGAGGUAAACUUACUUAAAACACAGGGGUUUUGUUGCUGUUUGUUUUUUGUUAGUUUGUUUGUUGAUAAUUGGAUUGAGGAGUUAAUCCUCUGUCACAAUGUCAAAAGCAUCUCUUGCGGUCGCACUAGUGUGGAAUUCUCGGGUGUCAAGG
B4: ENSMUSG00000043670.53|Diras1|229:234 (ssRNA)
RNA: GGGAGUUCUACAGUCCGACGAUCGCUUCGAUAUCCGCAUGCUACCUACAGUAAGGUUGGGCUCCAUCCCUGCCUCUUCACACCUCCAUAGCUUCAUCCUUUGCAGACCUCUCCCUCUAUAUCUCUUUGCUCCCCCACCCCCAUUCUAUCUGCACCCCACAACCACACACUGGAGGUUUGAUCCCUGUGGAUCUGAAAACAGGGACCUGGCUAAGGAACUGCUCAUCCCAGUCAGGCCCAGAGAGGUUACCUUGCCUCUCCAUCUCUGUCCCACACACCCCAGCCAUGCCCACUGUCCCUGUCCCUCUUGCGGUCGCACUAGUGUGGAAUUCUCGGGUGUCAAGG
B5: ENSMUSG00000029636.33|Wasf3|33:37;79:83 (ssRNA)
RNA: GGGAGUUCUACAGUCCGACGAUCGCUUCGAUAUCCGCAUGCUAUCCCUGUAGCUUUAGUCCCUUUUGUAUUAACACACACAUUUGCUUCUGCACAUCCUUCUGGAUUUGUUGAGUAUUUACACACAAAUACUUAAGUGCCACAGAACACAGCACACCGUGCUGCACACCAGGAAACUCGCAGUAUUAGUGCAUCACCCUGGAACAGCAUCUUGCUUCCCUCUCAGCCGUGAGAGUCCCCUCUCCUGUCCAUCCUGAUUUGGUGGGCUUGCCACGUAUCUGCGCAGCUGCCCCACGUCAGCUCUCUCUUGCGGUCGCACUAGUGUGGAAUUCUCGGGUGUCAAGG
B6: ENSMUSG00000004113.19|Cacna1b|119:123 (ssRNA)
RNA: GGGAGUUCUACAGUCCGACGAUCGCUUCGAUAUCCGCAUGCUAACCCUUACCUAGGGCAGCGUCUGGACAGUGAGGCCUCCGCCCACACCCUGCCUGAGGAUACACUCACCUUUGAAGAGGCAGUGGCCACCAACUCUGGCCGCUCCUCCAGGACUUCCUAACACACCUCCCUCACUUCCCAAUCCCACCCUCUCCGCCGUGUACCCAAUGGCUAUCACUGCACUUUGGGACUCAGCACUGGCGUCCGGGCGCGGCACAGCUACCACCACCCCGAUCAGGACCACUGGUGCUAGCUGCACCACCUCUUGCGGUCGCACUAGUGUGGAAUUCUCGGGUGUCAAGG
B7: ENSMUSG00000028439.148|Fam219a (ssRNA)
RNA: GGGAGUUCUACAGUCCGACGAUCGCUUCGAUAUCCGCAUGCUAAGGCUGGAAGCAAGAGAUAAGGCUGGCCUCCUGUGCCCCAUUGCCAUUUCACCCUAGCUCAAAGUCCAGGAGCCAGGCUUCCAGAAAGGCUCUUCAAGAGCAAGCUUAAGGAAAUACAGUGAGCCAAGUGGCUGUAUGAUAUGGUAUGGUAUGGUAUGGUAUGGUAUGGUAUGGUAUGCACAUGUGUGUGCAUGUGUGUGUGCCUGUGUGUGUGCGUGUGCGUGUGUGUAUGUGUGUGCGUGUGUGUGUGUGUGUGUUGUCUCUUGCGGUCGCACUAGUGUGGAAUUCUCGGGUGUCAAGG
B8: ENSMUSG00000028439.147|Fam219a (ssRNA)
RNA: GGGAGUUCUACAGUCCGACGAUCGCUUCGAUAUCCGCAUGCUAGGUUCCAGGCUGGAAGCAAGAGAUAAGGCUGGCCUCCUGUGCCCCAUUGCCAUUUCACCCUAGCUCAAAGUCCAGGAGCCAGGCUUCCAGAAAGGCUCUUCAAGAGCAAGCUUAAGGAAAUACAGUGAGCCAAGUGGCUGUAUGAUAUGGUAUGGUAUGGUAUGGUAUGGUAUGGUAUGGUAUGCACAUGUGUGUGCAUGUGUGUGUGCCUGUGUGUGUGCGUGUGCGUGUGUGUAUGUGUGUGCGUGUGUGUGUGUGUGCUCUUGCGGUCGCACUAGUGUGGAAUUCUCGGGUGUCAAGG
B9: ENSMUSG00000028439.137|Fam219a (ssRNA)
RNA: GGGAGUUCUACAGUCCGACGAUCGCUUCGAUAUCCGCAUGCUAUGCAUCUGUCUCUCUGCCUCAUCCCCACACCGCCCUGCCACCCCCAGUCUUCUGUCUAUUGGUUCCAGGCUGGAAGCAAGAGAUAAGGCUGGCCUCCUGUGCCCCAUUGCCAUUUCACCCUAGCUCAAAGUCCAGGAGCCAGGCUUCCAGAAAGGCUCUUCAAGAGCAAGCUUAAGGAAAUACAGUGAGCCAAGUGGCUGUAUGAUAUGGUAUGGUAUGGUAUGGUAUGGUAUGGUAUGGUAUGCACAUGUGUGUGCAUGCUCUUGCGGUCGCACUAGUGUGGAAUUCUCGGGUGUCAAGG
B10: ENSMUSG00000028439.141|Fam219a (ssRNA)
RNA: GGGAGUUCUACAGUCCGACGAUCGCUUCGAUAUCCGCAUGCUACCACACCGCCCUGCCACCCCCAGUCUUCUGUCUAUUGGUUCCAGGCUGGAAGCAAGAGAUAAGGCUGGCCUCCUGUGCCCCAUUGCCAUUUCACCCUAGCUCAAAGUCCAGGAGCCAGGCUUCCAGAAAGGCUCUUCAAGAGCAAGCUUAAGGAAAUACAGUGAGCCAAGUGGCUGUAUGAUAUGGUAUGGUAUGGUAUGGUAUGGUAUGGUAUGGUAUGCACAUGUGUGUGCAUGUGUGUGUGCCUGUGUGUGUGCGUGCUCUUGCGGUCGCACUAGUGUGGAAUUCUCGGGUGUCAAGG
B11: ENSMUSG00000028439.138|Fam219a (ssRNA)
RNA: GGGAGUUCUACAGUCCGACGAUCGCUUCGAUAUCCGCAUGCUAUGUCUCUCUGCCUCAUCCCCACACCGCCCUGCCACCCCCAGUCUUCUGUCUAUUGGUUCCAGGCUGGAAGCAAGAGAUAAGGCUGGCCUCCUGUGCCCCAUUGCCAUUUCACCCUAGCUCAAAGUCCAGGAGCCAGGCUUCCAGAAAGGCUCUUCAAGAGCAAGCUUAAGGAAAUACAGUGAGCCAAGUGGCUGUAUGAUAUGGUAUGGUAUGGUAUGGUAUGGUAUGGUAUGGUAUGCACAUGUGUGUGCAUGUGUGUGCUCUUGCGGUCGCACUAGUGUGGAAUUCUCGGGUGUCAAGG
B12: ENSMUSG00000028439.140|Fam219a (ssRNA)
RNA: GGGAGUUCUACAGUCCGACGAUCGCUUCGAUAUCCGCAUGCUAUCAUCCCCACACCGCCCUGCCACCCCCAGUCUUCUGUCUAUUGGUUCCAGGCUGGAAGCAAGAGAUAAGGCUGGCCUCCUGUGCCCCAUUGCCAUUUCACCCUAGCUCAAAGUCCAGGAGCCAGGCUUCCAGAAAGGCUCUUCAAGAGCAAGCUUAAGGAAAUACAGUGAGCCAAGUGGCUGUAUGAUAUGGUAUGGUAUGGUAUGGUAUGGUAUGGUAUGGUAUGCACAUGUGUGUGCAUGUGUGUGUGCCUGUGUGUGCUCUUGCGGUCGCACUAGUGUGGAAUUCUCGGGUGUCAAGG
B13: ENSMUSG00000004113.485|Cacna1b (ssRNA)
RNA: GGGAGUUCUACAGUCCGACGAUCGCUUCGAUAUCCGCAUGCUACCUUUGACUAGUUUGCUGCCUGAAUAAUAUUUACAAACUAAACUUUGGAUUCUGCUCUUGUUUCUACAAUGAUUUUUUGUAUAAAGCAAAGUCCUUGGAUUAAAUAAAAACAACCCAAAAAAAAAAUCAAAAUCAAAACCCAGGAUGCAACUGGGUGAUACCUGAGGACAGUGUGUCUCAGUGCGUCGGUGGAGAGGGUAUACUGCCAGGAGAGCUCAAGAAAAAUUGAGAACUUCAGCAAAGUGCCUGUGAGCACUUGGCUCUUGCGGUCGCACUAGUGUGGAAUUCUCGGGUGUCAAGG

target: TDP-43 (Homo sapiens, UniProt Q13148 1-414); experiment: RNA Bind-n-Seq with designed 260-mer pool; 25 mM Tris-HCl, 150 mM KCl, 3 mM MgCl2, BSA (printed 500 mg/mL), 20 units/mL SUPERase IN; pH not stated; 500 nM RNA pool, 1 h, 4 C; TDP-43 5, 50, 500 nM; high values mean tight binding; details: protein: recombinant; tags: SBP (GST cleaved off with PreScission; pGEX-GST-SBP)
Sequence (Q13148 whole entry): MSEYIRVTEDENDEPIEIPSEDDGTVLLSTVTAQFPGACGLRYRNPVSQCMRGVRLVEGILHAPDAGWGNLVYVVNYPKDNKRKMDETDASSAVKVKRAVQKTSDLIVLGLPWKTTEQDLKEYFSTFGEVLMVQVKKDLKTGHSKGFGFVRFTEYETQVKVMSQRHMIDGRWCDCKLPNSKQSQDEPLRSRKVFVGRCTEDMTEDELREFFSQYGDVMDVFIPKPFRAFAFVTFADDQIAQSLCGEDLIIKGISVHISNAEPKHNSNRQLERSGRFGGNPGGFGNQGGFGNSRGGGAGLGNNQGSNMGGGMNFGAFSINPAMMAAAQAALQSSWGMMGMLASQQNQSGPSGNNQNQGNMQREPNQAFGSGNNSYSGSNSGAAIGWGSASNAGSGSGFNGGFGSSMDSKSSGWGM
Summary of the method: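 In 25 mM Tris-HCl, 150 mM KCl, 3 mM MgCl2, BSA and SUPERase IN, 500 nM of an in vitro-transcribed 260-nt 3′ UTR oligo pool was incubated for 1 h at 4 °C with SBP-tagged TDP-43 (5, 50 or 500 nM) captured on streptavidin beads. RNA remaining after washes was biotin-eluted, reverse transcribed, PCR-amplified and sequenced. Binding, R, is the bound-sample abundance of each oligo, normalized to mapped reads, divided by its abundance in input. Each duplicate used a separate, independent protein batch.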

Row | Binder | binding signal
1 | B1 | 0.778 R (bound/input frequency ratio)
2 | B2 | 0.564 R (bound/input frequency ratio)
3 | B3 | 0.391 R (bound/input frequency ratio)
4 | B4 | 2.98 R (bound/input frequency ratio)
5 | B5 | 0.758 R (bound/input frequency ratio)
6 | B6 | 1.6 R (bound/input frequency ratio)
7 | B7 | 7.16 R (bound/input frequency ratio)
8 | B8 | 7.43 R (bound/input frequency ratio)
9 | B9 | 1.7 R (bound/input frequency ratio)
10 | B10 | 3.58 R (bound/input frequency ratio)
11 | B11 | 1.6 R (bound/input frequency ratio)
12 | B12 | 2.02 R (bound/input frequency ratio)
13 | B13 | 0.542 R (bound/input frequency ratio)
